Sfp PPTase inh – qHTS Assay for Inhibitors of Bacillus subtilis Sfp phosphopantetheinyl transferase (PPTase); Potency, µM, without a hit: largest response in the series, negative = inhibition, hits mostly inhibitors; 310,000 compounds, 3.5% hits; Biochemical Sfp PPTase activity, qHTS;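 further: the enzyme is Sfp with the accession as filed and its product quenches rhodamine fluorescence; 0% = enzyme reaction without inhibitor and -100% = no enzyme wells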
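Buffer: 50 mM Hepes-Na pH 7.6, 10 mM MgCl2, 0.01% Nonidet P-40, 0.01% BSA. Enzyme 15 nM, pre-exposed to compound 15 min; substrates then added and fluorescence change tracked over 30 min.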
JMJD2A Tudor – qHTS Assay for Inhibitors of JMJD2A-Tudor Domain. AlphaScreen JMJD2A-Tudor / H3K4me3 peptide binding. Potency, µM (highest dose often 114 µM), without a hit: top-dose activity change, negative = inhibition, actives largely listed as inhibitors. 390,000 compounds, 4.4% hits. AID 504339, 2011; further: on the % scale 0 is the no-effect control and ±100 the full control effect; nearly all actives have a fitted effect of over 50% in size
HP1b binding inh – HTS for Inhibitors of HP1-beta Chromodomain Interactions with Methylated Histone Tails. 390,000 compounds, 0.56% hits. Chromobox protein homolog 1 (Homo sapiens), P83916. AlphaScreen HP1-beta / biotin-H3K9me3 peptide binding. Potency, µM (series often up to 114 µM), inactives show at the highest dose activity change, negative = inhibition, most hits filed as inhibitors; further: nearly all actives have a fitted effect of over 70% in size
Target sequence (P83916 whole entry, looked up): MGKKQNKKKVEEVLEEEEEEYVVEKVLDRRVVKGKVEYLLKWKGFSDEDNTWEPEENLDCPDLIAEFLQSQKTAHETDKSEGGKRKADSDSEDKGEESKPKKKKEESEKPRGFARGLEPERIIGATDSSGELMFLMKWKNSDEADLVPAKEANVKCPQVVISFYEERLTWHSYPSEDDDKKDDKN
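AlphaScreen: HP1-beta (50 nM) preformed 30 min with biotin-H3(1-18)K9me3 peptide (50 nM) in PBS pH 7.4, 0.01% Tween-20. Compound added for 30 min at RT, then streptavidin donor/nickel chelate acceptor beads (10 ug/mL) for 30 min.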
L3MBTL1 block – qHTS Assay for the Inhibitors of L3MBTL1. Lethal(3)malignant brain tumor-like protein 1 (Homo sapiens), Q9Y468. AlphaScreen L3MBTL1–H3K9me1 peptide binding. Potency, µM (series often up to 57.1 µM), for the others: top-dose activity, negative = inhibition, hits mostly inhibitors. 230,000 compounds, 0.66% hits. AID 485360, 2010; further: on the % scale 0 is the no-effect control and ±100 the full control effect; nearly all actives have a fitted effect of over 60% in size
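AlphaScreen proximity signal between nickel-chelate acceptor and streptavidin donor beads (final 10 ug/mL) reports binding of 50 nM L3MBTL1 to 75 nM biotin-H3 K9me1 peptide; complex incubated with compounds 30 min at room temperature; cefsulodin titration as control.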
G9a inh – qHTS Assay for Inhibitors of Histone Lysine Methyltransferase G9a; Histone-lysine N-methyltransferase EHMT2 (Homo sapiens), Q96KQ7; G9a H3K9 monomethylation, AlphaScreen, 2 h; Potency, µM (series often up to 102 µM), for inactives: at the top dose activity, negative = inhibition, usual class: inhibitors; AID 504332, 2011; 350,000 compounds, 8.8% hits; further: on the % scale 0 is the no-effect control and ±100 the full control effect; nearly all actives have a fitted effect of over 75% in size
Target sequence (Q96KQ7 913-1193 limits assumed): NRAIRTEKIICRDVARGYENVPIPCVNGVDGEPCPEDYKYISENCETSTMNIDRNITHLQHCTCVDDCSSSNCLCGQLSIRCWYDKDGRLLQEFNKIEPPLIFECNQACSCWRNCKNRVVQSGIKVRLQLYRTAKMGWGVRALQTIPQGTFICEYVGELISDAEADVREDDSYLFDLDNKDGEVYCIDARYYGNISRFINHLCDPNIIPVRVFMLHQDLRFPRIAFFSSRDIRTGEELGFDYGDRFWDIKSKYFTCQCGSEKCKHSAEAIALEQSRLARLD
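AlphaScreen detection with an anti-monomethyl H3K9 antibody quantified product after a 2 h room-temperature reaction containing 500 nM biotinylated H3K9 peptide, 20 µM SAM and 20 nM enzyme, which had been preincubated 15 min with compound.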
BAZ2B block – qHTS Assay for Inhibitors of BAZ2B. AlphaScreen BAZ2B-H3K14Ac peptide displacement. Bromodomain adjacent to zinc finger domain protein 2B (Homo sapiens), Q9UIF8. 360,000 compounds, 4.4% hits. Potency, µM (doses to about 114 µM), for the others: at the highest dose activity change, negative = inhibition, hits mostly inhibitors. AID 504333, 2011; further: on the % scale 0 is the no-effect control and ±100 the full control effect; nearly all actives have a fitted effect of over 60% in size
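Compounds, titrated to a top concentration of 110 uM, were incubated 30 min at room temperature with preformed BAZ2B/acetyl-K14 H3 peptide complex (50 nM each). Proximity signal was measured by AlphaScreen after 20 min with beads.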
An asterisk follows results filed as active; ? = inconclusive; · = no result shown; ! = not active in a repeat; [ ] = remark or other dose. A selection: hits, their analogues and other compounds. The true share with any hit is near 12%. The call rests on the fitted dose curve; in most records, active means well fitted curve in the direction sought with a large enough effect; inconclusive means small, poorly fitted or top-dose-only effect, or another doubt; inactive means no such curve, though single readings can be large; an effect the other way counts as inactive or inconclusive. Potency means the concentration at half of the fitted maximal effect.

SMILES	Sfp PPTase inh	JMJD2A Tudor	HP1b binding inh	L3MBTL1 block	G9a inh	BAZ2B block
COc1ccc(-n2c(C)cc(/C=C/c3nc(O)c([N+](=O)[O-])c(=O)[nH]3)c2C)cc1	10%	-3%[11.4 µM]	?	?	28µM*	50µM*
COC(=O)c1cc2c(cc1NC(=O)c1cnn(-c3ccc(C)cc3)c1-n1cccc1)OCO2	·	-6%	30%	·	-5%[59 µM]	-27%
COc1ccc(C(CCN2CCN(c3ccccc3)CC2)c2c(O)cc(OC)cc2OC)cc1 (stereo not drawn)	1%	16µM*	-23%	·	3%[12.7 µM]	28µM*
Cc1ccccc1-n1nc2c(c1NC(=O)CCCl)CSC2	9%	-6%	22%	·	6%[2.33 µM]	6%
CSc1ccc(CNC(=O)c2cc3cc(S(=O)(=O)N4CCCCC4)ccc3n2C)cc1	·	-8%	20%[57 µM]	·	-32%[59 µM]	-1%
CCOC(=O)/C(=C\c1cccnc1)C(=O)c1cc(C(C)=O)c(Nc2ccccc2)s1	40µM*	?	-11%	·	10µM*	56µM*
CSc1ccccc1NC(=O)C(C)N(C)CC(=O)N1CCN(Cc2ccccc2)CC1 (stereo not drawn)	·	10µM*	?	·	·	·
CC1=CC(C)(C)Nc2cc(C)c(C)cc21	?	50µM*	?	-16%	32µM*	50µM*
O=S(=O)(c1ccc(Br)cc1)c1nc(-c2ccco2)oc1NCCCn1ccnc1	·	?	-1%	?	45µM*	50µM*
O=C(Nc1cccc(F)c1)N1CCC2(CC1)CCN(C(=O)c1cc(C(F)(F)F)cc(C(F)(F)F)c1)CC2	6%	·	·	·	0%[12.7 µM]	·
C=C(C)CCC(C)N1CCC(n2nccc2NC(=O)CCCc2ccccc2)CC1 (stereo not drawn)	9%	-13%	14%	·	79µM*	-15%
CCN(CC)c1ccc(C(=O)OCC(=O)NC2CCCCC2C)cc1 (stereo not drawn)	-14%	50µM*	1%	·	-11%	7%
COc1ccc(CC(=O)Nc2cccc(C(C)=O)c2)cc1S(=O)(=O)N1CCOCC1	·	-8%	28%	2%	18%[12.7 µM]	7%
Cc1ccc(S(=O)(=O)c2c(N)n(CCC(C)C)c3nc4ccccc4nc23)cc1	17%	1%	76%	·	-13%	4%
O=C(COc1ccc(Cl)cc1)Nc1nnc(-c2ccco2)o1	6%	28µM*	26%	?	-29%	22µM*
CCOC(=O)Cn1c(=O)oc2cc(S(=O)(=O)Nc3cc(OC)cc(OC)c3)ccc21	·	-12%	25%	·	14%[59 µM]	-4%
CC(CC(=O)Nc1nnc(C(C)(C)C)s1)c1ccccc1 (stereo not drawn)	50µM*	-17%	9%	2%	25µM*	-5%
CN(C)CCCN(C(=O)COc1ccccc1)c1nc2ccc(Cl)cc2s1	-16%	-22%	4%	·	?	·
CCN1CCN(C(c2ccccc2Cl)c2c(O)cc(C)n(Cc3ccco3)c2=O)CC1 (stereo not drawn)	·	?	22%[57 µM]	·	?	-19%
Cc1ccccc1C(=O)Nc1cccc(NC(=O)c2ncn[nH]2)c1	8%	-25%	1%	?	-9%	?
COc1ccccc1-c1nc2c(c(SCc3cc(C)ccc3C)n1)Cc1c(CO)cnc(C)c1O2	·	-22%	24%	·	-37%[59 µM]	-15%
CCc1c(C)[nH]c2c1C(=O)C(CN1CCOCC1)CC2 (stereo not drawn)	·	-28%	5%	·	19µM*!	·
COc1cc(-c2nc3sccn3c2Nc2cccc(C)c2)ccc1O	·	45µM*	?	·	11µM*	13µM*
O=C(NC(=S)Nc1ccc2[nH]ncc2c1)c1ccccc1	-2%	?	-16%	·	?	-33%
O=C(Nc1nc2c(Cl)ccc(Cl)c2s1)c1ccco1	-3%	-7%	28%	·	?	-6%
SMILES	Sfp PPTase inh	JMJD2A Tudor	HP1b binding inh	L3MBTL1 block	G9a inh	BAZ2B block
CCOC(=O)c1ccc(N=C2C(=S)N(c3ccc(C(=O)OCC)cc3)C(=N)N2/N=C/c2ccccc2)cc1	-2%	?	-41%	4%	4µM*	-3%
CCOC(=O)N1CCN(c2c(NCCCN(CC)CC)c(=O)c2=O)CC1	14%	-18%	-3%	·	69%[12.7 µM]	-35%
COC(=O)[C@H](C)[C@@H]1C[C@@]1(C)[C@@H](NC(=O)OCc1ccccc1)c1ccccc1	10%	10%	50%	13%	-7%	-5%
C/C=C\C=C/C(=O)Nc1cccc(C2=NOC3(C2)C[C@@H](C(N)=O)N(C(=O)COc2ccc(Cl)cc2)C3)c1 (stereo partly drawn)	20µM*	71µM*	?	·	?	?
CCOc1ccc(N(C(C)C(=O)NC2CCCCCC2)S(C)(=O)=O)cc1 (stereo not drawn)	-21%	-6%	-3%	2%	14µM*	-2%
CC(CN)(NS(=O)(=O)c1ccccc1)c1ccccc1 (stereo not drawn)	7%	-22%	3%	-3%	·	-2%
Cc1cccc(Nc2ccc(S(=O)(=O)N3CCOCC3)cc2[N+](=O)[O-])c1	·	10µM*	?	?	?	?
Cc1cc(CNC(=O)[C@H](C)[C@@H]2C[C@@]2(C)[C@@H](NC(=O)OCc2ccccc2)c2ccccc2)nn1C	-15%	-21%	25%	-3%	56µM*	-10%
O=C1Nc2ccccc2OC1CC(=O)N1CCN(c2cccc(C(F)(F)F)c2)CC1 (stereo not drawn)	-16%	-24%	29%	·	35µM*	-3%
COc1ccc(CNC(=O)CCc2cn(Cc3cc(C)ccc3C)c3ccccc23)cc1OC	·	-20%	23%	·	-37%[59 µM]	?
Cc1cc(C)c2c(N)c3ccccc3nc2n1	6%	2%	32%	4%	50µM*	2%
COc1cc(OC)c(OC)cc1CN1CCN(Cc2cccn2C)CC1	50µM*	3.5µM*	25µM*	-8%	3.5µM*	40µM*
Cc1ccc(C)c(-c2ccc(C(=O)O)o2)c1	112µM*	·	·	·	?	·
Oc1ccc(N=Nc2ccc3c(c2)OCCO3)c2cccnc12	-13%	20µM*	?	?	-47%	?
Cn1nc2c(c1C(=O)N1CCCC(C(=O)c3cc(F)ccc3F)C1)CCCC2 (stereo not drawn)	1%	-2%	31%	1%	-2%	-20%
Cc1ccc(-n2c(-c3ccccc3)cc(=O)nc2C)cc1	7%	-20%	23%	6%	36%[12.7 µM]	-4%
O=C(COC(=O)c1ccc(Cl)nc1)Nc1nnc(-c2ccccc2)o1	·	79µM*	16%	-5%	-7%	50µM*
CC(=O)NC1C(=O)N(CCN2CCOCC2)c2ccc(Cl)cc21 (stereo not drawn)	?	13µM*	?	·	32µM*	8.9µM*
CCCn1[nH]cc(SC)c(=O)c1=O	-23%	25µM*	-11%	0%	?	?

Screening results (PubChem)
